Source: PMC11006913

biological target: CRX (Homo sapiens, UniProt O43186 26-111, E42D); assay: PBM; 200 nM protein, PBS; settings: dsDNA, one strand shown
Sequence (O43186 26-111 E42D): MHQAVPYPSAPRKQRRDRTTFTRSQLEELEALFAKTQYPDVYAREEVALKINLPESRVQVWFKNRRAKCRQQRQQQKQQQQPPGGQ

First: CTCTCTCC
Second: GCTATTTA
The binding signal of the first is lower: 8.15 upbm affinity estimate (log intensity, higher = more binding, comparable within an allelic series) for the first, 10.1 upbm affinity estimate (log intensity, higher = more binding, comparable within an allelic series) for the second.

Compared with GGGAGACA, ACTGCAGT is higher in binding signal: 8.2 upbm affinity estimate (log intensity, higher = more binding, comparable within an allelic series) for the first, 8.32 upbm affinity estimate (log intensity, higher = more binding, comparable within an allelic series) for the second.

First: CCGTCGCG
Second: CACCAGTC
The binding signal of the first is lower: 8.11 upbm affinity estimate (log intensity, higher = more binding, comparable within an allelic series) for the first, 8.23 upbm affinity estimate (log intensity, higher = more binding, comparable within an allelic series) for the second.

First: CCGAACCG
Second: CACGGCGA
The binding signal of the first is higher: 8.3 upbm affinity estimate (log intensity, higher = more binding, comparable within an allelic series) for the first, 8.25 upbm affinity estimate (log intensity, higher = more binding, comparable within an allelic series) for the second.

First: CGGGACCC
Second: CAACCTGC
The binding signal of the first is lower: 8.21 upbm affinity estimate (log intensity, higher = more binding, comparable within an allelic series) for the first, 8.42 upbm affinity estimate (log intensity, higher = more binding, comparable within an allelic series) for the second.

Compared with CGCGGCAG, AGATTATG is higher in binding signal: 8.17 upbm affinity estimate (log intensity, higher = more binding, comparable within an allelic series) for the first, 12.6 upbm affinity estimate (log intensity, higher = more binding, comparable within an allelic series) for the second.

Compared with CGCCCCTC, GCCAATCC is higher in binding signal: 8.45 upbm affinity estimate (log intensity, higher = more binding, comparable within an allelic series) for the first, 10.3 upbm affinity estimate (log intensity, higher = more binding, comparable within an allelic series) for the second.

First: GAACGCCC
Second: GAAGTTCC
The binding signal of the first is lower: 8.12 upbm affinity estimate (log intensity, higher = more binding, comparable within an allelic series) for the first, 8.44 upbm affinity estimate (log intensity, higher = more binding, comparable within an allelic series) for the second.

Going from CGAGTGCG to ACTGGACC, the binding signal falls from 8.15 upbm affinity estimate (log intensity, higher = more binding, comparable within an allelic series) to 8.07 upbm affinity estimate (log intensity, higher = more binding, comparable within an allelic series).

Going from CAGGTGCG to ATTAAGCC, the binding signal rises from 8.3 upbm affinity estimate (log intensity, higher = more binding, comparable within an allelic series) to 12.8 upbm affinity estimate (log intensity, higher = more binding, comparable within an allelic series).

Compared with GAACGTTC, CTTGCTAC is higher in binding signal: 7.99 upbm affinity estimate (log intensity, higher = more binding, comparable within an allelic series) for the first, 8.34 upbm affinity estimate (log intensity, higher = more binding, comparable within an allelic series) for the second.

First: AATATTAC
Second: GCAGATCA
The binding signal of the first is lower: 9.84 upbm affinity estimate (log intensity, higher = more binding, comparable within an allelic series) for the first, 10 upbm affinity estimate (log intensity, higher = more binding, comparable within an allelic series) for the second.

Going from ACGCCACG to CCGGTCGA, the binding signal rises from 8.14 upbm affinity estimate (log intensity, higher = more binding, comparable within an allelic series) to 8.46 upbm affinity estimate (log intensity, higher = more binding, comparable within an allelic series).

Going from TAATCCAA to ACGTCTCG, the binding signal falls from 13 upbm affinity estimate (log intensity, higher = more binding, comparable within an allelic series) to 8.27 upbm affinity estimate (log intensity, higher = more binding, comparable within an allelic series).

First: ACCAGTCG
Second: AGATTATA
The binding signal of the first is lower: 8.43 upbm affinity estimate (log intensity, higher = more binding, comparable within an allelic series) for the first, 12.8 upbm affinity estimate (log intensity, higher = more binding, comparable within an allelic series) for the second.

First: AGAAGGAG
Second: CGGGTCAC
The binding signal of the first is higher: 8.28 upbm affinity estimate (log intensity, higher = more binding, comparable within an allelic series) for the first, 8.08 upbm affinity estimate (log intensity, higher = more binding, comparable within an allelic series) for the second.

Going from CACTAATC to ATTTAAGA, the binding signal falls from 12.6 upbm affinity estimate (log intensity, higher = more binding, comparable within an allelic series) to 10.8 upbm affinity estimate (log intensity, higher = more binding, comparable within an allelic series).

Going from GCGTGACC to AATCTCCC, the binding signal rises from 8.49 upbm affinity estimate (log intensity, higher = more binding, comparable within an allelic series) to 10.4 upbm affinity estimate (log intensity, higher = more binding, comparable within an allelic series).

Going from ATAAAACC to AATAATCT, the binding signal rises from 10.4 upbm affinity estimate (log intensity, higher = more binding, comparable within an allelic series) to 12.7 upbm affinity estimate (log intensity, higher = more binding, comparable within an allelic series).

First: AATCCAAC
Second: CGACGGAC
The binding signal of the first is higher: 10.8 upbm affinity estimate (log intensity, higher = more binding, comparable within an allelic series) for the first, 8.15 upbm affinity estimate (log intensity, higher = more binding, comparable within an allelic series) for the second.

biological target: CRX (Homo sapiens, UniProt O43186 26-111, R41L); assay: PBM; 200 nM protein, PBS; settings: dsDNA, one strand shown
Sequence (O43186 26-111 R41L): as the sequence (O43186 26-111 E42D) above, with R16L, D17E counted along it

Compared with CTCTCTCC, GCTATTTA is higher in binding signal: 8.3 upbm affinity estimate (log intensity, higher = more binding, comparable within an allelic series) for the first, 10 upbm affinity estimate (log intensity, higher = more binding, comparable within an allelic series) for the second.

Going from GGGAGACA to ACTGCAGT, the binding signal rises from 8.26 upbm affinity estimate (log intensity, higher = more binding, comparable within an allelic series) to 8.4 upbm affinity estimate (log intensity, higher = more binding, comparable within an allelic series).

First: CCGTCGCG
Second: CACCAGTC
The binding signal of the first is lower: 8.14 upbm affinity estimate (log intensity, higher = more binding, comparable within an allelic series) for the first, 8.2 upbm affinity estimate (log intensity, higher = more binding, comparable within an allelic series) for the second.

Compared with CCGAACCG, CACGGCGA is lower in binding signal: 8.28 upbm affinity estimate (log intensity, higher = more binding, comparable within an allelic series) for the first, 8.27 upbm affinity estimate (log intensity, higher = more binding, comparable within an allelic series) for the second.

Going from CGGGACCC to CAACCTGC, the binding signal rises from 8.21 upbm affinity estimate (log intensity, higher = more binding, comparable within an allelic series) to 8.35 upbm affinity estimate (log intensity, higher = more binding, comparable within an allelic series).

Compared with CGCGGCAG, AGATTATG is higher in binding signal: 8.17 upbm affinity estimate (log intensity, higher = more binding, comparable within an allelic series) for the first, 12.6 upbm affinity estimate (log intensity, higher = more binding, comparable within an allelic series) for the second.

First: CGCCCCTC
Second: GCCAATCC
The binding signal of the first is lower: 8.42 upbm affinity estimate (log intensity, higher = more binding, comparable within an allelic series) for the first, 10.1 upbm affinity estimate (log intensity, higher = more binding, comparable within an allelic series) for the second.

Going from GAACGCCC to GAAGTTCC, the binding signal rises from 8.13 upbm affinity estimate (log intensity, higher = more binding, comparable within an allelic series) to 8.28 upbm affinity estimate (log intensity, higher = more binding, comparable within an allelic series).

Going from CGAGTGCG to ACTGGACC, the binding signal falls from 8.17 upbm affinity estimate (log intensity, higher = more binding, comparable within an allelic series) to 8.11 upbm affinity estimate (log intensity, higher = more binding, comparable within an allelic series).

Going from CAGGTGCG to ATTAAGCC, the binding signal rises from 8.29 upbm affinity estimate (log intensity, higher = more binding, comparable within an allelic series) to 12.2 upbm affinity estimate (log intensity, higher = more binding, comparable within an allelic series).

Going from GAACGTTC to CTTGCTAC, the binding signal rises from 8.07 upbm affinity estimate (log intensity, higher = more binding, comparable within an allelic series) to 8.28 upbm affinity estimate (log intensity, higher = more binding, comparable within an allelic series).

First: AATATTAC
Second: GCAGATCA
The binding signal of the first is lower: 9.61 upbm affinity estimate (log intensity, higher = more binding, comparable within an allelic series) for the first, 9.94 upbm affinity estimate (log intensity, higher = more binding, comparable within an allelic series) for the second.

First: ACGCCACG
Second: CCGGTCGA
The binding signal of the first is lower: 8.23 upbm affinity estimate (log intensity, higher = more binding, comparable within an allelic series) for the first, 8.45 upbm affinity estimate (log intensity, higher = more binding, comparable within an allelic series) for the second.

Going from TAATCCAA to ACGTCTCG, the binding signal falls from 12.8 upbm affinity estimate (log intensity, higher = more binding, comparable within an allelic series) to 8.17 upbm affinity estimate (log intensity, higher = more binding, comparable within an allelic series).

Going from ACCAGTCG to AGATTATA, the binding signal rises from 8.32 upbm affinity estimate (log intensity, higher = more binding, comparable within an allelic series) to 12.8 upbm affinity estimate (log intensity, higher = more binding, comparable within an allelic series).

Going from AGAAGGAG to CGGGTCAC, the binding signal falls from 8.25 upbm affinity estimate (log intensity, higher = more binding, comparable within an allelic series) to 8.09 upbm affinity estimate (log intensity, higher = more binding, comparable within an allelic series).

Going from CACTAATC to ATTTAAGA, the binding signal falls from 12 upbm affinity estimate (log intensity, higher = more binding, comparable within an allelic series) to 10.4 upbm affinity estimate (log intensity, higher = more binding, comparable within an allelic series).

Going from GCGTGACC to AATCTCCC, the binding signal rises from 8.39 upbm affinity estimate (log intensity, higher = more binding, comparable within an allelic series) to 10.6 upbm affinity estimate (log intensity, higher = more binding, comparable within an allelic series).

Going from ATAAAACC to AATAATCT, the binding signal rises from 10.2 upbm affinity estimate (log intensity, higher = more binding, comparable within an allelic series) to 12.6 upbm affinity estimate (log intensity, higher = more binding, comparable within an allelic series).

Compared with AATCCAAC, CGACGGAC is lower in binding signal: 10.7 upbm affinity estimate (log intensity, higher = more binding, comparable within an allelic series) for the first, 8.24 upbm affinity estimate (log intensity, higher = more binding, comparable within an allelic series) for the second.
